About 79,000 compounds went through this panel and 15% of them were active in at least one assay; those are over-represented in the sample as a whole. Values without a mark were called inactive. Active and inactive are the calls of the source. Cut-off read from the data, not from the text of the source: active = growth inhibition above about 70%; inactive = the rest.

The experiment in a line: NCI Yeast Anticancer Drug Screen. Data for the cln2 rad14 strain (AID 165).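 Note: 0% = growth equal to vehicle treated cultures.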 Conditions: S. cerevisiae cln2 rad14 strain, at 5.0 µM (retest, dose inferred, filed as 0.5), stronger effect = higher value. A digest of the protocol:
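Growth inhibition, relative to vehicle-treated controls, is the read-out. The test organism is a yeast strain with defined genetic alterations, cln2 rad14.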
For the compound `Cc1nc2c(cnn2-c2ccccc2)c(=O)o1`, the growth inhibition was -52%. Consider `CCOC(=O)C(=O)Nc1nc2c(s1)C(=O)c1ccccc1C2=O`, for which the growth inhibition was -3%. For `O=C(CCl)OCC(=O)c1ccc(-c2ccccc2)cc1` the value was 28%. Turning to `ICCCCCCCCCC[n+]1ccc2ccccc2c1`, the growth inhibition was 42%. As for `CCC(C)OC(=O)Nc1cccc(Cl)c1` (configuration not stated), the growth inhibition is 6%. With `COc1ccccc1CN1CCCN(Cc2ccccc2OC)C1c1ccccc1F` the figure was 1%; with `ON=C(CC(O)(C(F)(F)Cl)C(F)(F)Cl)CC(O)(C(F)(F)Cl)C(F)(F)Cl`, 68%.

On to `COC(=O)Cn1/c(=N\N=C(/C)c2ccc(C)cc2)sc2ccccc21`, for which the growth inhibition was -10%. Turning to `CCN(CC)CCOc1ccc(NC(=S)Nc2ccc(OCC(C)C)cc2)cc1`, the growth inhibition was 10%. With `CCCCCCCCCCNC(=O)CBr` the figure was 5%; with `CN(C)c1ccc(N=Nc2ccc(/C=C3\CCOC3=O)cc2)cc1`, -3%; with `CCc1cccc(CC)c1NC(=O)C1=C(C)NC(C)=C(C(=O)Nc2c(CC)cccc2CC)C1c1ccc2c(c1)OCO2`, 26%.

In the case of `Nc1cc2[nH]c(=O)c3cc(Cl)ccc3c2cc1Cl`, the growth inhibition was 8%. Turning to `COc1ccc(OC(C)=O)c2c1CCC=CC2=O`, the growth inhibition was 14%. With `COc1ccc(-c2n[nH]c(C(F)(F)F)c2N=NN(C)C)cc1OC` the figure was 99% (active). Take `CCC(=NCCCCCCN=C(CC)c1cc(C)cc([N+](=O)[O-])c1O)c1cc(C)cc([N+](=O)[O-])c1O.[Fe]`: the growth inhibition was -7%. With `COc1ccc(CN2CCCN(Cc3ccc(OC)cc3)C2Cc2cc(Cl)ccc2OC)cc1` the figure was -6%.

These data come from PubChem BioAssay (NCI).
